Test results from the supplement of paper PMC10849652.
Targets with a hit are over-represented here; the source holds about 7,900 in all. About 0.6% of all pairs of compound and target were hits. Unmarked numbers belong to inactive results.

Legend:
Experiment in all cases: log2 fold change, soluble protein after heating vs DMSO (PISA); higher = thermal stabilisation; K562 cells, 10 uM, 30 min; active = over 0.2 and 3.5 SD of the protein, either way, in both replicates (recomputed)
[1] = compound: COC1=CC=C(C=C1)CN2C=CC3=C2C=C(C=C3)C(=O)NO
Summary of the method: (§1)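 K562 cells (2×10^6 cells/mL) were treated with 10 μM compound for 30 min, and aliquots were heated for 3 min over 48°C-58°C. Pooled aliquots were extracted in PBS with 0.5% NP-40 at 4°C, and the supernatant after 21,000xg for 90 min was measured by TMTpro 16plex LC-MS/MS with channel sums equalised. Reported thermal stability, relative to control samples and from duplicates, is a log2 fold change.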

filanesib = compound: CON(C)C(=O)N1N=C(c2cc(F)ccc2F)S[C@@]1(CCCN)c1ccccc1 [filanesib]
Summary of the method: as §1

zotarolimus = compound: CO[C@H]1C[C@@H]2CC[C@@H](C)[C@@](O)(O2)C(=O)C(=O)N2CCCC[C@H]2C(=O)O[C@H]([C@H](C)C[C@@H]2CC[C@H](n3cnnn3)[C@H](OC)C2)CC(=O)[C@H](C)/C=C(\C)[C@@H](O)[C@@H](OC)C(=O)[C@H](C)C[C@H](C)/C=C/C=C/C=C/1C [zotarolimus]
Summary of the method: as §1

idasanutlin = compound: COc1cc(C(=O)O)ccc1NC(=O)[C@@H]1N[C@@H](CC(C)(C)C)[C@](C#N)(c2ccc(Cl)cc2F)[C@H]1c1cccc(Cl)c1F [idasanutlin]
Summary of the method: as §1

alisertib = compound: COc1cc(Nc2ncc3c(n2)-c2ccc(Cl)cc2C(c2c(F)cccc2OC)=NC3)ccc1C(=O)O [alisertib]
Summary of the method: as §1

[2] = compound: COc1cc2nc(-c3cc(F)ccc3O)nc(N[C@@H]3CNC[C@H]3C(C)(C)O)c2cc1OC
Summary of the method: as §1

gefitinib = compound: COc1cc2ncnc(Nc3ccc(F)c(Cl)c3)c2cc1OCCCN1CCOCC1 [gefitinib]
Summary of the method: as §1

[3] = compound: COc1cccc2cc(-c3nc([C@H]4CC[C@H](C(=O)O)CC4)n4ncnc(N)c34)[nH]c12
Summary of the method: as §1

lapatinib = compound: CS(=O)(=O)CCNCc1ccc(-c2ccc3ncnc(Nc4ccc(OCc5cccc(F)c5)c(Cl)c4)c3c2)o1 [lapatinib]
Summary of the method: as §1

pictilisib = compound: CS(=O)(=O)N1CCN(Cc2cc3nc(-c4cccc5[nH]ncc45)nc(N4CCOCC4)c3s2)CC1 [pictilisib]
Summary of the method: as §1

UniProt Q8NDZ6, sequence (Q8NDZ6 whole entry, looked up): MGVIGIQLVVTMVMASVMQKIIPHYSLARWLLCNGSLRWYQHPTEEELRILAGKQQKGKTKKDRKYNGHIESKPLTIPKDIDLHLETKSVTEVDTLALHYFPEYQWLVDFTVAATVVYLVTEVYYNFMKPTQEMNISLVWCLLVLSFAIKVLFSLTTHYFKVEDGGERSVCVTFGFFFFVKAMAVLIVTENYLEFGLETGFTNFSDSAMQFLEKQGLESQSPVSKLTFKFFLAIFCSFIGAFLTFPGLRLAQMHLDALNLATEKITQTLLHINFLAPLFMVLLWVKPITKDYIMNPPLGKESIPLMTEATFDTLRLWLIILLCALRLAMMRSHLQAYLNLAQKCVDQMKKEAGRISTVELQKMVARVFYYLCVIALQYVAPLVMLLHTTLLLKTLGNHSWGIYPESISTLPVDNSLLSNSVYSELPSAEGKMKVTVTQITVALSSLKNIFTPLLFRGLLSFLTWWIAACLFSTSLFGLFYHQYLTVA
UniProt Q96FX7, sequence (Q96FX7 whole entry, looked up): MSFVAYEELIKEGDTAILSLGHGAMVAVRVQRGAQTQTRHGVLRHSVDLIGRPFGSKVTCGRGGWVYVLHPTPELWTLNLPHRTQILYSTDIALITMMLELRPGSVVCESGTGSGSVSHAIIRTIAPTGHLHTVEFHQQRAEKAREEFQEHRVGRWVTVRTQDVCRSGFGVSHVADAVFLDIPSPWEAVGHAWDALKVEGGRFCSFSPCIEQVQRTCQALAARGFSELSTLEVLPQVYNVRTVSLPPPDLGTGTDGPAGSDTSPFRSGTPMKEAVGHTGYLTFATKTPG
UniProt P22314, sequence (P22314 whole entry, looked up): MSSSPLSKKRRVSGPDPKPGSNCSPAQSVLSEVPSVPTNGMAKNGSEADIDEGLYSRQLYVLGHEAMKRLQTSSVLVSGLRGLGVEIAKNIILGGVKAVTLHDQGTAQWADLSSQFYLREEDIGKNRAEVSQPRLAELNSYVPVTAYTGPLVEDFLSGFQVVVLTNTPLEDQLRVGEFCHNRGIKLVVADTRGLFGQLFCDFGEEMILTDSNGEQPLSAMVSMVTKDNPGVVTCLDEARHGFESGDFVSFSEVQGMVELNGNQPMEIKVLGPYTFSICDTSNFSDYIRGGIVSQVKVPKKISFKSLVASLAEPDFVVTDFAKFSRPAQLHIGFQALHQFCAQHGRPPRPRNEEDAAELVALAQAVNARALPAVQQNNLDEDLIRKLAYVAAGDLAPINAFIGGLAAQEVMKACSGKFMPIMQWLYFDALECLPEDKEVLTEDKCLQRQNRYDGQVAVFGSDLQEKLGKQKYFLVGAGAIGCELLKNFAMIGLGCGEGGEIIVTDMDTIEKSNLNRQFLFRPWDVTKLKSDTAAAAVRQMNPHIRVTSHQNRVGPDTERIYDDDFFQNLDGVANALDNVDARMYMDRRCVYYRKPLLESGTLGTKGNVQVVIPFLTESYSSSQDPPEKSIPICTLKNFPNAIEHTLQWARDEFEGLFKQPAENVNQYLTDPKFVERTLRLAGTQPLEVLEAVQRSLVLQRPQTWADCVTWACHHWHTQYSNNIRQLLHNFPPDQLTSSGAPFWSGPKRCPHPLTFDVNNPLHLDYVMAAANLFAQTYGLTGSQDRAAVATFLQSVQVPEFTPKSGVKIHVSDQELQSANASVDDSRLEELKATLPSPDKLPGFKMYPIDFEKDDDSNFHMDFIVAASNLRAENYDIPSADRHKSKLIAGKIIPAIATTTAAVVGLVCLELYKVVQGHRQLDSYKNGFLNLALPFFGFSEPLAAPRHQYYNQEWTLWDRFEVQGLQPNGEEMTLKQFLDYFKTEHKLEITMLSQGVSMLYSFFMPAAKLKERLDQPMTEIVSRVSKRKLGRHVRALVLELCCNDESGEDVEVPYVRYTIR
UniProt Q9NX61, sequence (Q9NX61 whole entry, looked up): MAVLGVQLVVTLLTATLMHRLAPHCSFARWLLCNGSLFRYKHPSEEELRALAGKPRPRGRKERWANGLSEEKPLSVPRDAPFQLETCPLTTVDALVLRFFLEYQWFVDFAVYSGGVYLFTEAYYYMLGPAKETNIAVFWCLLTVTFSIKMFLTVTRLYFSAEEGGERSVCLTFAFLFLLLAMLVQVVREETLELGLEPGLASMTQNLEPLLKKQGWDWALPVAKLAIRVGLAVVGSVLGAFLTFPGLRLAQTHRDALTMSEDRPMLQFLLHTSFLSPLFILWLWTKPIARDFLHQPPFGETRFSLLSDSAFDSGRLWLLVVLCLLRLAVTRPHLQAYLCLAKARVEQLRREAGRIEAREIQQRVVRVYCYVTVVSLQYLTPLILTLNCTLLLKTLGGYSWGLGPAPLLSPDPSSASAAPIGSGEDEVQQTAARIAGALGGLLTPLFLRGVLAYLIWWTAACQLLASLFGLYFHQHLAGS
UniProt O95801, sequence (O95801 whole entry, looked up): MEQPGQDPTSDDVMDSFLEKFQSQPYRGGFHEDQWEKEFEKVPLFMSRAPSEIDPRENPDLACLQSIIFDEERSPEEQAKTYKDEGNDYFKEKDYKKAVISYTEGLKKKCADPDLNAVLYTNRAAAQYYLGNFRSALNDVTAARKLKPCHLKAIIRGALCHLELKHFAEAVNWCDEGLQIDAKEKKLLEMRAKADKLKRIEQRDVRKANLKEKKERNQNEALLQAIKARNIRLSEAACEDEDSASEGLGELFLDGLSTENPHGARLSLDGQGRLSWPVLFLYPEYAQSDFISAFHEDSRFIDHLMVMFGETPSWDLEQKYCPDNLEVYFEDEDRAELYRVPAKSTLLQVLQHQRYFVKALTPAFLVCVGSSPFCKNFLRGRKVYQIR
UniProt O43617, sequence (O43617 whole entry, looked up): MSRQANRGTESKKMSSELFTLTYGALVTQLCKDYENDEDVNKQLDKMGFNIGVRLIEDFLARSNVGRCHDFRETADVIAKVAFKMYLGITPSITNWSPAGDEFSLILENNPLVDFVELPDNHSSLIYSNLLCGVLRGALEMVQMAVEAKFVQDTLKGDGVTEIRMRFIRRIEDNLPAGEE
UniProt O95379, sequence (O95379 whole entry, looked up): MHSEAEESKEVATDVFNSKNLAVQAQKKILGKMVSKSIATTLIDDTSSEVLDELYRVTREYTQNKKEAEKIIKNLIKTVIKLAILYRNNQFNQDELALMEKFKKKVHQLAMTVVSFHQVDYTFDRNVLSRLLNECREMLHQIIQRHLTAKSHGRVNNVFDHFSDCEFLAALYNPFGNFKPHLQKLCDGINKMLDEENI
UniProt Q15642, sequence (Q15642 whole entry, looked up): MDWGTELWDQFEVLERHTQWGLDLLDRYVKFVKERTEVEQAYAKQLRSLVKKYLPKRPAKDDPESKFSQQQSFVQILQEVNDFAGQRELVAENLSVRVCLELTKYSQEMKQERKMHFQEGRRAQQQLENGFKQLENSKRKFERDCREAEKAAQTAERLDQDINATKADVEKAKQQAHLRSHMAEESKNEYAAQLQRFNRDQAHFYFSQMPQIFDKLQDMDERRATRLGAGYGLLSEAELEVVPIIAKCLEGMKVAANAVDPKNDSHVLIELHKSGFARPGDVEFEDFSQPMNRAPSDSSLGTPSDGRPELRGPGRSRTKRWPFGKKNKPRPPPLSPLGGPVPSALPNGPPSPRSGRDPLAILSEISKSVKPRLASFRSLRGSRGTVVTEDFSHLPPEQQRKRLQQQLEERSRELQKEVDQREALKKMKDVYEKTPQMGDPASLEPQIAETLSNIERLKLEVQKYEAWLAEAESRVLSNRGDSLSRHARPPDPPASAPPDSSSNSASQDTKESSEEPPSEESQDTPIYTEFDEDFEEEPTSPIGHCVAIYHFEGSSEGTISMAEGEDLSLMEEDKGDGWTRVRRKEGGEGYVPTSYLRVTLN
UniProt Q969T4, sequence (Q969T4 whole entry, looked up): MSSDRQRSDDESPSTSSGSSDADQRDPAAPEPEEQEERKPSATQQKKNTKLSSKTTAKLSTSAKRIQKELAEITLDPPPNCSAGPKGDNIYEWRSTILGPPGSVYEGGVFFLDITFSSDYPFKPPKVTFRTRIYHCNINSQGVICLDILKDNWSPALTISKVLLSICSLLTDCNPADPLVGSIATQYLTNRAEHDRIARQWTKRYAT
UniProt Q5VIR6, sequence (Q5VIR6 whole entry, looked up): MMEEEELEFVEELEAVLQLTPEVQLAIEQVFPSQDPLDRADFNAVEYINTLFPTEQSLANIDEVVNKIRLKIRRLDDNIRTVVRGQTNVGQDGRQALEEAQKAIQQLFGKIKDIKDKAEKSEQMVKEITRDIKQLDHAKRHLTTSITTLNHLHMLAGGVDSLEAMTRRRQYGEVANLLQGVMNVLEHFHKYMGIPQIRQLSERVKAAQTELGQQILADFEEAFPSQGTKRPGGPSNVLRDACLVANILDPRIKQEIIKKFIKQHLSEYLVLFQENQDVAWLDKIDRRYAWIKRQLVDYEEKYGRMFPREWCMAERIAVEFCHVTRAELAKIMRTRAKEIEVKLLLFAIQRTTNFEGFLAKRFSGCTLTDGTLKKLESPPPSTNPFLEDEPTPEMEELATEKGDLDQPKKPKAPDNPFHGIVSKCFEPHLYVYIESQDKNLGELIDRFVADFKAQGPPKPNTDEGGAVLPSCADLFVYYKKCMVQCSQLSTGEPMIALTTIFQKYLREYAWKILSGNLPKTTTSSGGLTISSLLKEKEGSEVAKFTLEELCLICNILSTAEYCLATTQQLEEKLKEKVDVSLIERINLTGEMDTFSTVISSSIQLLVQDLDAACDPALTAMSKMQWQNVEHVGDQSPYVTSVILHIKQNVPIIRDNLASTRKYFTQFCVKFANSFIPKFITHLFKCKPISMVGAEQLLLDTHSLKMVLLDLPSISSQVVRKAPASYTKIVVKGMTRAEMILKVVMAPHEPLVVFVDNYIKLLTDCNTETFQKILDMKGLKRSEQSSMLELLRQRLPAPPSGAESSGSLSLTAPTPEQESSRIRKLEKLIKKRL
UniProt A6NIH7, sequence (A6NIH7 whole entry, looked up): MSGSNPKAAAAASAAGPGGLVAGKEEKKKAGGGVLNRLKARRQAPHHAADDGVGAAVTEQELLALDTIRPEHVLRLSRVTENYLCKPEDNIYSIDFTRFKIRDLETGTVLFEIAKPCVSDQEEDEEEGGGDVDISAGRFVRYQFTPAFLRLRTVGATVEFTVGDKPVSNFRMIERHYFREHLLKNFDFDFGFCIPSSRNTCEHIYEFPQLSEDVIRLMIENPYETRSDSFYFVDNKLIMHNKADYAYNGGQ

Row | Target | log2 fold change [1] | log2 fold change (filanesib) | log2 fold change (zotarolimus) | log2 fold change (idasanutlin) | log2 fold change (alisertib) | log2 fold change [2] | log2 fold change (gefitinib) | log2 fold change [3] | log2 fold change (lapatinib) | log2 fold change (pictilisib)
1 | VPS53 isoform 4 (UniProt Q5VIR6) | 0.015 | -0.008 | 0.095 | -0.048 | 0.01 | 0.089 | 0.025 | 0.003 | 0.012 | -0.066
2 | TOM1 isoform 2 (UniProt O60784) | -0.118 | -0.031 | -0.001 | 0.056 | -0.002 | -0.039 | -0.031 | 0 | 0.014 | -0.154
3 | TRMT61A (UniProt Q96FX7) | 0.083 | 0.136 | 0.077 | 0.025 | -0.017 | -0.192 | -0.051 | -0.057 | 0.03 | -0.18
4 | WDR62 isoform 4 (UniProt O43379) | -0.036 | 0.016 | 0.028 | 0.02 | -0.024 | -0.026 | 0.049 | 0.046 | 0.054 | 0.015
5 | XRCC5 (UniProt P13010) | 0.19 | -0.049 | 0.087 | 0.014 | 0.061 | -0.232 | 0.076 | -0.087 | 0.024 | -0.047
6 | UQCR10 (UniProt Q9UDW1) | -0.084 | -0.05 | -0.02 | 0.031 | -0.005 | 0.037 | -0.028 | 0.022 | -0.038 | -0.063
7 | TMEM177 (UniProt Q53S58) | -0.037 | -0.115 | 0.019 | -0.077 | -0.199 | -0.154 | 0.077 | 0.086 | -0.016 | 0.151
8 | WNK1 isoform 7 (UniProt Q9H4A3) | -0.034 | -0.003 | -0.006 | -0.026 | -0.026 | 0.082 | 0 | 0.032 | -0.002 | 0
9 | WDR46 (UniProt O15213) | -0.129 | 0.425 | 0.075 | 0.156 | -0.162 | 0.037 | -0.036 | -0.018 | -0.006 | -0.052
10 | TTC4 (UniProt O95801) | 0.087 | 0.004 | 0.016 | -0.003 | 0.029 | 0.054 | 0.032 | -0.072 | -0.003 | -0.016
11 | UBE2E3 (UniProt Q969T4) | -0.077 | -0.046 | -0.013 | -0.075 | -0.045 | 0.108 | -0.076 | 0.022 | -0.021 | 0.089
12 | TMEM120A (UniProt Q9BXJ8) | -0.2 | -0.049 | 0.038 | -0.217 | -0.08 | -0.08 | 0.113 | -0.02 | 0.06 | -0.094
13 | TMEM208 (UniProt Q9BTX3) | -0.131 | -0.254 | -0.111 | -0.137 | 0.109 | 0.019 | -0.055 | -0.146 | -0.151 | -0.17
14 | TRMT10A (UniProt Q8TBZ6) | -0.195 | -0.134 | 0.054 | -0.081 | 0.048 | -0.006 | -0.025 | 0.028 | 0.03 | 0.093
15 | UBA1 (UniProt P22314) | 0.029 | -0.077 | -0.021 | -0.014 | 0.05 | 0.047 | 0.05 | -0.053 | -0.06 | -0.019
16 | UPF3B (UniProt Q9BZI7) | -0.044 | 0.26 | -0.015 | 0.209 | -0.048 | 0.187 | 0.061 | -0.114 | 0.234 | -0.058

Row | Target | log2 fold change [1] | log2 fold change (filanesib) | log2 fold change (zotarolimus) | log2 fold change (idasanutlin) | log2 fold change (alisertib) | log2 fold change [2] | log2 fold change (gefitinib) | log2 fold change [3] | log2 fold change (lapatinib) | log2 fold change (pictilisib)
17 | TMEM161B (UniProt Q8NDZ6) | -0.055 | -0.008 | -0.035 | -0.16 | 0.006 | 0.013 | 0.087 | -0.015 | -0.056 | 0.097
18 | TOE1 (UniProt Q96GM8) | -0.06 | 0.246 | 0.023 | 0.032 | -0.075 | 0.039 | 0.014 | -0.162 | 0.076 | -0.054
19 | TRAPPC3 (UniProt O43617) | -0.141 | -0.069 | -0.037 | -0.025 | -0.055 | 0.012 | 0.007 | 0.067 | 0.023 | 0.023
20 | UXT isoform 2 (UniProt Q9UBK9) | 0.473 (active) | 0.001 | -0.067 | 0.026 | -0.016 | 0.033 | 0.049 | -0.025 | 0.077 | 0.25
21 | TMEM161A (UniProt Q9NX61) | -0.021 | -0.148 | -0.072 | -0.167 | 0.009 | -0.033 | -0.01 | 0.051 | 0.075 | -0.106
22 | TNFAIP8 isoform 4 (UniProt O95379) | 0.027 | -0.015 | 0.085 | -0.055 | -0.01 | 0.046 | 0.028 | 0.041 | 0.065 | -0.027
23 | U2AF2 (UniProt P26368) | 0.038 | 0.071 | 0.018 | 0.042 | -0.089 | 0.014 | 0.028 | 0.074 | -0.013 | 0.013
24 | VPS18 (UniProt Q9P253) | -0.011 | 0.009 | 0.024 | -0.053 | -0.102 | -0.017 | -0.028 | -0.041 | 0.033 | -0.07
25 | USP15 (UniProt Q9Y4E8) | 0.027 | -0.004 | 0.051 | -0.018 | -0.043 | 0.016 | 0.028 | -0.05 | -0.021 | -0.027
26 | USP3 (UniProt Q9Y6I4) | 0.131 | -0.246 | 0.009 | -0.039 | 0.085 | -0.201 | -0.007 | -0.014 | 0.053 | 0.027
27 | UNC119B (UniProt A6NIH7) | -0.232 | 0.059 | 0.074 | -0.034 | -0.185 | 0.069 | 0.116 | -0.002 | 0.06 | 0.092
28 | TPP1 (UniProt O14773) | 0.024 | -0.175 | 0 | -0.008 | 0.168 | -0.072 | -0.039 | 0.087 | -0.026 | 0.011
29 | TSG101 (UniProt Q99816) | 0 | -0.07 | 0.029 | -0.031 | -0.049 | 0.007 | 0.011 | 0.016 | -0.013 | 0.025
30 | TRABD (UniProt Q9H4I3) | 0.001 | 0.051 | 0.11 | 0.167 | -0.109 | 0.198 | 0.149 | -0.006 | 0.081 | 0.15
31 | TRIP10 (UniProt Q15642) | 0.054 | 0.01 | -0.007 | -0.061 | -0.026 | 0.083 | -0.014 | -0.04 | 0.021 | 0.033
